# The full list was thinned out, with hits kept by preference.
# GRP78 ERSR act – qHTS for Inducers of the Endoplasmic Reticulum Stress Response (ERSR) in Human Glioma: qHTS; U87-MG GRP78 promoter luciferase reporter, 16 h; Potency, µM, inactives show at the highest dose activation, hits mostly activators; 0.02% of 420,000 active; AID 602332, 2012; note: series mostly up to about 76 µM; % of control where 0% means no effect; nearly all actives have a fitted effect of over 35% in size
#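 Stably transfected U87-MG glioma cells carrying a GRP78-based luciferase sensor; 16 h compound incubation. Luminescence end-point read 10 min after Bright-Glo addition at room temperature.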
# 12-LOX inh – Primary qHTS assay for inhibitors of human arachidonate 12S-lipoxygenase (ALOX12): Round 2 | purified 12hLO, xylenol orange hydroperoxide absorbance | Potency, µM (titrated, usually from 108 µM), for inactives: at the highest dose activity change, negative = inhibition, most hits filed as inhibitors | 1.1% of 580,000 active; note: % is set by controls: 0 for no effect and ±100 for the full control effect
#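 Purified human 12hLO at 150 nM in 25 mM Hepes, 0.01% Triton X-100, pH 7.0, preincubated 15 min at room temperature with compound. Reaction started with 40 uM arachidonic acid, 30 min at room temperature. Hydroperoxide measured by Fe-xylenol orange, 573/405 nm absorbance ratio.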
# Sfp inh – qHTS Assay for Inhibitors of Bacillus subtilis Sfp phosphopantetheinyl transferase (PPTase); 4'-phosphopantetheinyl transferase ffp (Bacillus subtilis), Q9F4F7; Biochemical Sfp PPTase activity, qHTS; Potency, µM, for inactives: largest response in the series, negative = inhibition, most hits filed as inhibitors; 3.5% of 310,000 active;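 note: the enzyme is Sfp with the accession as filed and its product quenches rhodamine fluorescence; 0% = enzyme reaction without inhibitor and -100% = no enzyme wells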
#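 Fluorescence-quenching assay with 15 nM Sfp, 5 uM rhodamine-CoA and 12.5 uM BHQ-2-labelled ybbR peptide in pH 7.6 Hepes/MgCl2 buffer. Enzyme was pre-incubated with compound for 15 min at room temperature. Rate was taken from the 30-min fluorescence change (525/598 nm).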
# G9a block – qHTS Assay for Inhibitors of Histone Lysine Methyltransferase G9a; G9a H3K9 monomethylation, AlphaScreen, 2 h; 8.8% of 350,000 active; Potency, µM (highest dose often 102 µM), for the others: at the highest dose activity, negative = inhibition, most hits filed as inhibitors; note: % is set by controls: 0 for no effect and ±100 for the full control effect; nearly all actives have a fitted effect of over 75% in size
#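 Readings reflect AlphaScreen signal from monomethyl-H3K9 antibody detection. HMT at 20 nM; substrate b-H3K9 500 nM; cofactor SAM 20 uM; 2 h RT reaction; compounds tested as titrations in qHTS with 15 min preincubation.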
# VDR inhibitor – Inhibitors of the vitamin D receptor (VDR): qHTS. Vitamin D3 receptor (Homo sapiens), P11473. VDR-SRC2-3 peptide fluorescence polarization, 2 h. Potency, µM, for the others: max response, negative = inhibition, actives largely listed as inhibitors. 0.93% of 400,000 active. AID 504847, 2011; note: % is set by controls: 0 for no effect and ±100 for the full control effect
# Target sequence (P11473 whole entry, looked up): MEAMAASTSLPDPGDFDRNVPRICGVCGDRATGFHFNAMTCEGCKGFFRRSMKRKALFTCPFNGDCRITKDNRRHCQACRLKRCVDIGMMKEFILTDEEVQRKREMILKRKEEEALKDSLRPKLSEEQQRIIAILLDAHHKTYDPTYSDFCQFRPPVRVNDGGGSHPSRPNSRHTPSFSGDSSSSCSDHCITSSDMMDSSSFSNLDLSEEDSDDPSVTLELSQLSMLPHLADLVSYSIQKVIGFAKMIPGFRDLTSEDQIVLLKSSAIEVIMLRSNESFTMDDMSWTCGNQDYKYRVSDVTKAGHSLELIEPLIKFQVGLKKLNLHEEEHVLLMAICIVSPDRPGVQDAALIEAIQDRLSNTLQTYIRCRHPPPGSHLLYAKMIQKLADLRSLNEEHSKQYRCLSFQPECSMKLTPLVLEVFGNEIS
#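 FP read-out; VDR + SRC2-3 coactivator peptide; 23 nl compound by pintool; 2 h RT incubation; reagents held at 4 deg C, protected from light.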
# An asterisk follows results filed as active; ? = inconclusive; nt = not tested or not shown; [ ] = remark or other dose. Calls come from the whole dose curve; as a rule, active = well fitted curve in the direction sought with a large enough effect; inconclusive = small, poorly fitted or top-dose-only effect, or another doubt; inactive = no such curve, though single readings can be large; an effect the other way counts as inactive or inconclusive. Potency is the fitted concentration of half-maximal effect.
SMILES,GRP78 ERSR act,12-LOX inh,Sfp inh,G9a block,VDR inhibitor
CC1CC(=O)N(c2ccc(C(C)C)cc2)C(=O)C1,0%,7%,13%,nt,2%
Cc1ccc(-n2c(CCC(=O)O)ccc2-c2cccs2)cc1Cl,0%,5%,nt,13µM*,?
Cn1cccc1Cc1nnc(SCC(=O)Nc2ccccc2F)n1-c1ccc(F)cc1,-4%,212%,0%,45µM*,0%
CCOc1ccc(NC(=S)c2ccc3ccccc3n2)cc1,-9%,-2%,?,6.3µM*,11%
CCOc1cc(/C=N/N2C(=O)NC3(CCCCC3)C2=O)cc(Br)c1O,-2%,54%,14%,?,-15%
COc1cccc(-c2nc(S(=O)(=O)c3ccccc3)c(N3CCC(C)CC3)o2)c1,-2%,-20%,nt,18µM*,2%
Cc1ccc(Cl)cc1N1CCN(C(=O)Cc2c(C(=O)O)[nH]c3ccc(Cl)cc23)CC1,32µM*,?,0%,?,-25%
O=C(O)C[C@@H]1CCN(C(=O)c2ccnc(Cl)c2)C[C@@H]1CCN1CCN(c2cccc(C(F)(F)F)c2)CC1,nt,5%,nt,nt,nt
O=S1(=O)CC(N2CCCC2)CN1Cc1cn(Cc2cccc(C(F)(F)F)c2)nn1 (stereo not drawn),nt,12%,nt,nt,nt
OCCNc1nc(Nc2ccccc2)nc(Nc2ccccc2)n1,3%,?,4%,4%[12.7 µM],-13%
COc1ccc(C(=O)c2ccc(N3CCOCC3)cc2)c(OC)c1,1%,?,0%,25µM*,?
COC/C=C/C1=CC2=CC(=O)C(C)(OC(=O)c3cnc4ccccc4n3)C(=O)C2=CN1c1ccccc1 (stereo not drawn),-1%,?,15%,-32%[59 µM],-29%
COc1ccc2[nH]c3c(=O)n(CCCCC(=O)N4CCCC4)c(=S)[nH]c3c2c1,2%,-29%,-9%,2.2µM*,5%
Cc1cn(C2OC(COC(=O)c3ccccc3)C(OC(=O)c3ccccc3)C2OC(=O)c2ccccc2)c(=O)[nH]c1=O (stereo not drawn),-3%,11%,-10%,16%[59 µM],5%
O=C(NC1CCCC1)C1(c2cccc(Cl)c2)CCC1,nt,-5%,nt,nt,nt
O=C(CSc1nnc(NC(=O)C2CC(=O)N(c3ccc(F)cc3)C2)s1)NCc1ccco1 (stereo not drawn),-5%,?,-22%,45µM*,79µM*
c1ccc(-c2ccccc2OCCCN2CCCC2)cc1,-3%,?,-62%,10µM*,-5%
O=C1C2CC=CCC2C(=O)N1c1ccc(NCCc2ccccc2F)c([N+](=O)[O-])c1 (stereo not drawn),1%,-2%,13%,40µM*,5%
O=C(OCC(=O)N1CCCC1)c1cc(-c2ccco2)nc2ccccc12,nt,6.3µM*,nt,nt,nt
Cc1ccc(O)c(C(=O)/C=C/c2ccc3c(c2)OCCO3)c1,15%,-9%,-27%,25µM*,?
COc1ccc(-c2noc(CN(C)CCC3CCCCO3)n2)cc1 (stereo not drawn),1%,5%,21%,4%,-1%
NC1=NC(=O)/C(=C\c2ccc(O)c([N+](=O)[O-])c2)S1,-2%,-10%,2%,?,10%
COC(=O)C1=C(C)N(c2cc(C)cc(C)c2)/C(=C/c2ccc(O)cc2)C1=O,?,?,45µM*,?,50µM*
CC(C)OC(=O)CCNC(=O)c1ccccc1-c1ncc(-c2ccccc2)o1,nt,1%,nt,nt,nt
COc1cc(-c2ncc3ccccn23)cc(OC)c1OC,-2%,?,50µM*,25µM*,7%
SMILES,GRP78 ERSR act,12-LOX inh,Sfp inh,G9a block,VDR inhibitor
CCCc1c(C(=O)Nc2ccc(C(F)(F)F)cc2)cnn1-c1ccccc1,-6%,?,7%,33%,3%
CC(C)N(Cc1nccn1C)C(=O)c1cc(COc2ccc(F)cc2Cl)on1,-3%,-6%,10%,42%,-6%
Cc1cnc(C(=O)OCC(=O)NC(=O)c2ccccc2)cn1,-4%,?,nt,45µM*,-14%
CCOC(=O)c1oc2ccccc2c1NC(=O)CN1CCN(C)CC1,-2%,2%,12%,-31%,-15%
Cc1ccc(-c2nc3ncccc3o2)cc1NC(=O)CC12CC3CC(CC(C3)C1)C2,nt,27%,nt,nt,nt
Cc1cc(NC(=O)c2cc(-c3ccc(Cl)cc3)on2)nn1Cc1ccc(Cl)cc1,-4%,1%,nt,-19%[59 µM],-19%
CCOc1ccc(/C(C)=N/N2C(=O)C(CC(=O)Nc3ccc(OC)cc3[N+](=O)[O-])SC2=Nc2cccc(C)c2C)cc1 (stereo not drawn),0%,-11%,-9%,35µM*,4%
Nc1nc(N)c2c(n1)CCCC2,-2%,0%,3%,nt,-21%

# Source: PubChem BioAssay (National Center for Advancing Translational Sciences (NCATS))
